Measured values published in PubChem BioAssay.
A number with no mark means an inactive call. How the calls were made is not given here.

Each molecule was assayed against Pantothenate synthetase (Mycobacterium tuberculosis (strain ATCC 25618 / H37Rv)) (UniProt P9WIL5) (assay: Coupled enzyme confirmation of inhibitors against recombinant Mtb PanC (AID 375;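 further: 0% = full reaction with vehicle and 100% = no enzyme background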)). Settings: coupled enzyme assay; at 10 µM, active compounds read high.
Pantothenate synthetase (Mycobacterium tuberculosis (strain ATCC 25618 / H37Rv)), sequence (P9WIL5 whole entry, looked up): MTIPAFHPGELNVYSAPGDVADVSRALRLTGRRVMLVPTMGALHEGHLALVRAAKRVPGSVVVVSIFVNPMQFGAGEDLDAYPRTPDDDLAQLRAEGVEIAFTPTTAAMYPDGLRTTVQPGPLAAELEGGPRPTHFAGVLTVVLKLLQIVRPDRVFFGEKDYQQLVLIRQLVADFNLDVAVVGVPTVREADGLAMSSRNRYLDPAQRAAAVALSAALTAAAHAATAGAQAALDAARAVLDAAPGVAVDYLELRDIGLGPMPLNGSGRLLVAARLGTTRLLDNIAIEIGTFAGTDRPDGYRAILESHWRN

SMILES | inhibition [%]
CN(C(=O)c1ccccc1Cl)c1ccccc1 | 2
CCCCOc1ccc(C(=O)Nc2ccc(N3CCN(C(=O)C(C)C)CC3)cc2)cc1 | 6
O=C(Nc1cccc2ncccc12)c1ccc2c(c1)OCCO2 | 0
O=C(Nn1c(C2CC2)nc2ccccc2c1=O)c1ccco1 | 0
CCN(C(=O)c1c(OC)cccc1OC)c1nnc(-c2cccnc2)s1 | 0
c1ccc(CN2CCN(CCCNc3ccc4nnc(-c5ccccc5)n4n3)CC2)cc1 | 10
Cc1cn2c(-c3ccc(Cl)cc3)nnc2s1 | 0
O=C(O)C1C2CCC(C2)C1C(=O)NCCCn1ccnc1 (centres undefined) | 12
CCc1nc2scc(-c3ccccc3)c2c(=O)n1N | 5
CC1Cc2ccccc2N1C(=O)CSc1nc2ccccc2n1CC(=O)N1CCOCC1 (centres undefined) | 0
Oc1c(I)cc(I)c2cccnc12 | 2
O=C(CN1C(=O)CCSc2ccccc21)Nc1ccc(F)cc1 | 1
Nc1nc(Cl)nc2c1ncn2[C@H]1C[C@H](O)[C@@H](CO)O1 | 0
Cc1[nH]nc(N=CC2=C(O)CC(C)(C)CC2=O)c1-c1ccccc1 | 5
CCOC(=O)Nc1c(O)ccc2oc(C)c(-c3ccccc3)c12 | 0
Cc1c(C(=O)OCCOC(C)C)[nH]c2c1C(=O)CC(c1ccco1)C2 (centres undefined) | 0
CCCC1CCC(C(=O)Nn2cnc3ccccc3c2=O)CC1 (centres undefined) | 1
COC(=O)c1ccccc1S(=O)(=O)N(CCCO)Cc1cc2c(C)ccc(C)c2[nH]c1=O | 2
C#CCOC(=O)C1C2C=CC(C2)C1C(=O)O (centres undefined) | 1
Cn1c(SCC(N)=O)nnc1C1CCN(S(=O)(=O)c2ccccc2C(F)(F)F)CC1 | 0
COCCCNC(=O)CC(NS(=O)(=O)c1ccc(Cl)cc1)c1ccco1 (centres undefined) | 0
Nc1ccc(S(=O)(=O)c2cccc(N)c2)cc1 | 8
O=C(C1CCCCC1)N1CCC(c2nc3c(nnn3Cc3c(F)cccc3Cl)c(=O)[nH]2)CC1 | 0
CCOc1ccc(Nc2nc(Cc3nnc(SCC(N)=O)o3)cs2)cc1 | 0
